Drawing on PubChem BioAssay (NCI), this text covers growth inhibition for 14 compounds.

The structures appear in SMILES notation. Compounds without any hit were thinned out: in the full panel of roughly 79,000, 15% have a hit. Unmarked numbers belong to inactive results. Active and inactive are the calls of the source. Rule as the data show it: active = growth inhibition above about 70%; inactive = the rest.

This assay is described as follows: NCI Yeast Anticancer Drug Screen. Data for the mlh1 rad18 strain (AID 175). Conditions: S. cerevisiae mlh1 rad18 strain growth inhibition, hits give high values. The procedure:
Growth inhibition of yeast strains with defined genetic alterations is measured as a screen for potential anti-cancer activity. Selected strains with alterations in DNA damage repair or cell cycle control were exposed to compounds and growth inhibition was measured relative to vehicle treated controls. The strain used in this assay is mlh1 rad18

[1] abbreviates: at 5.0 µM (retest, dose inferred, filed as 0.5).
The mark [2] stands for this setting: at 50.0 µM (retest, dose inferred, filed as 5.0).

As for `O=Cc1ccccc1C=O`, the growth inhibition is, setting by setting: under setting [1], -23%; under setting [2], 48%; (at 50.0 µM) 82% (active).

Consider `CCCCCCC=C(C(=O)OCC)C(=O)OCC`, for which the growth inhibition is -3% under setting [1], 85% (active) under setting [2] and 76.3% (active) (at 50.0 µM).

`O=C1C(=C2CCCC2)CCC1CN1CCCCC1` (configuration not stated): the growth inhibition by setting is: under setting [1], -29%; under setting [2], 83% (active); (at 50.0 µM) 63.5%.

With `CCOP(=O)(OCC)/C(C#N)=C/c1cccc(Oc2ccccc2)c1`, the growth inhibition was -8% under setting [1], -3% under setting [2] and 88.8% (active) (at 50.0 µM).

Turning to `CCOP(=O)(OCC)/C(C#N)=C\c1cccc2ccccc12`, the growth inhibition reads like this: under setting [1], -13%; under setting [2], 95% (active); (at 50.0 µM) 86.2% (active).

For the compound `CN(C)/C(=N/C(=S)Nc1ccccc1)SCc1ccccc1`, the growth inhibition is, setting by setting: under setting [1], -1%; under setting [2], 76% (active); (at 50.0 µM) 97.7% (active).

For `Cc1ccccc1NC(=O)c1c(C)oc2c1C(=O)c1ccccc1C2=O`, the growth inhibition under setting [1] was -2%, the growth inhibition under setting [2] is 76% (active) and the growth inhibition (at 50.0 µM) was 77% (active).

On to `CCOC(=O)/C(=C\c1ccc(F)cc1)C(C)=O`, for which the growth inhibition by setting is: under setting [1], 6%; under setting [2], 97% (active); (at 50.0 µM) 91.9% (active).

As for `O=[N+]([O-])c1cc[n+]([O-])c(Cl)c1`, the growth inhibition reads like this: under setting [1], 1%; under setting [2], 99% (active); (at 50.0 µM) 99.5% (active).

As for `COc1ccc(C(=O)/C=C\c2ccc(Cl)c(Cl)c2)cc1`, the growth inhibition was 39% under setting [1], 72% (active) under setting [2] and 63.5% (at 50.0 µM).

Take `COc1cccc(C(NC2=NCCC=N2)c2cc3c(cc2O)OCO3)c1O` (configuration not stated): the growth inhibition reads like this: under setting [1], -31%; under setting [2], 72% (active); (at 50.0 µM) 49.2%.

With `COc1cc([C@@H]2c3cc4c(cc3[C@@H](NC(=O)NO)[C@H]3COC(=O)[C@H]23)OCO4)cc(OC)c1O`, the growth inhibition runs as follows: under setting [1], 5%; under setting [2], -14%; (at 50.0 µM) 12.7%.

In the case of `O=C(C(Cl)=C(N1CCCCC1)N1CCCCC1)C(Cl)Cl`, the growth inhibition is 48% under setting [1], 99% (active) under setting [2] and 81.3% (active) (at 50.0 µM).

With `O=C1C[C@H]2[C@H](c3ccc(Br)cc3)[C@H]3C(=O)c4ccccc4NC(=O)[C@@H]3[C@@]2(O)c2ccccc2N1`, the growth inhibition by setting is: under setting [1], 36%; under setting [2], 54%; (at 50.0 µM) 97.8% (active).
